Results filed as inconclusive are left out. The source made the active and inactive calls. The call rests on the fitted dose curve; in most records, active means well fitted curve in the direction sought with a large enough effect in the repeat runs; inconclusive means weak or mixed curves; inactive means no such curve, though single readings can be large; an effect the other way counts as inactive or inconclusive.
Columns and labels:
[1] = Human pregnane X receptor (PXR) small molecule agonists, qHTS cell viability counter screen (AID 1346977); further: nearly all actives have a fitted effect of over 50% in size
How it was run: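 PXR-Luc HepG2 cells (2,000/well, 5% charcoal-stripped FBS) preincubated 5 hr, then exposed to compounds 24 hr at 37 C. Viability read in the same wells by CellTiter-Fluor fluorescence, reagent added at 23 hr, 1 hr incubation.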

[2] = Caspase-3/7 induction in HepG2 cells by small molecules, qHTS assay (AID 1346978); further: nearly all actives have a fitted effect of over 15% in size
How it was run: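 Wild-type HepG2 cells (2,000/well) were settled 5 h at 37 C, 5% CO2, then exposed to compounds in DMSO for 17 h. Caspase-3/7 activity was read by luminescence 30 min after adding Caspase-Glo 3/7 reagent at room temperature.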

[3] = Caspase-3/7 induction in CHO-K1 cells by small molecules, qHTS cell viability counter screen (AID 1346979); further: nearly all actives have a fitted effect of over 35% in size
How it was run: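 Wild-type CHO-K1 cells (1,500/well) treated with compound after 5 h plating; after 16 h at 37C, viability read as CellTiter-Fluor fluorescence following 1 h reagent incubation, in the same wells as the caspase read.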

[4] = Caspase-3/7 induction in CHO-K1 cells by small molecules, qHTS assay (AID 1346980); further: nearly all actives have a fitted effect of over 15% in size
How it was run: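 Wild-type cells were seeded at 1,500 per well and settled 5 hr at 37 C, 5% CO2, then exposed to DMSO-dissolved compounds for 17 hr. Caspase-Glo 3/7 reagent was added, and luminescence was read after 30min at room temperature.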

[5] = Caspase-3/7 induction in HepG2 cells by small molecules, qHTS cell viability counter screen (AID 1346981); further: series mostly up to about 92 µM; nearly all actives have a fitted effect of over 30% in size
How it was run: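 Wild-type HepG2 cells, 2,000/well, settled 5 hr at 37 C, 5% CO2 before compound addition. Viability read by CellTiter-Fluor fluorescence, reagent added after 16 hr compound exposure, then 1 hr at 37C, in the same wells as the caspase read.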

[6] = molecular target: Nuclear receptor subfamily 1 group I member 2 (Homo sapiens) (UniProt O75469); experiment: Human pregnane X receptor (PXR) small molecule agonists, qHTS assay (AID 1346982); further: nearly all actives have a fitted effect of over 35% in size
Nuclear receptor subfamily 1 group I member 2 (Homo sapiens), sequence (O75469 whole entry, looked up): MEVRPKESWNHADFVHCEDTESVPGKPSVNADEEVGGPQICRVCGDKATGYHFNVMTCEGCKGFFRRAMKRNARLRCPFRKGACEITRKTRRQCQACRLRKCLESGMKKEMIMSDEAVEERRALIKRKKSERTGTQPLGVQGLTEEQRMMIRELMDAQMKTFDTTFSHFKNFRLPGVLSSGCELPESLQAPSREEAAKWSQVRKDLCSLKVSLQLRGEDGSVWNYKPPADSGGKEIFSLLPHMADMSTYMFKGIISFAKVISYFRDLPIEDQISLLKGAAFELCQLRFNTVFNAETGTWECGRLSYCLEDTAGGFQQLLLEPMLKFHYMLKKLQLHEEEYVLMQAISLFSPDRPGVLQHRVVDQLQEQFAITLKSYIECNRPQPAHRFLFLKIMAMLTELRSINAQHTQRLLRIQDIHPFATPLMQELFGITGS
How it was run: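 PXR-Luc HepG2 reporter cells (CYP3A4-driven luciferase) in 5% charcoal-stripped FBS medium, plated 5 h before compound addition, then treated 24 h at 37C. Luciferase read by ONE-Glo luminescence after 30 min at room temperature.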

[7] = molecular target: Cytochrome P450 2D6 (Homo sapiens) (UniProt P10635); experiment: Cytochrome P450 Family 2 Subfamily D Member 6 (CYP2D6) small molecule antagonists: luciferase reporter qHTS assay (AID 1671196); further: series mostly up to about 120 µM; nearly all actives have a fitted effect of over 50% in size
Cytochrome P450 2D6 (Homo sapiens), sequence (P10635 whole entry, looked up): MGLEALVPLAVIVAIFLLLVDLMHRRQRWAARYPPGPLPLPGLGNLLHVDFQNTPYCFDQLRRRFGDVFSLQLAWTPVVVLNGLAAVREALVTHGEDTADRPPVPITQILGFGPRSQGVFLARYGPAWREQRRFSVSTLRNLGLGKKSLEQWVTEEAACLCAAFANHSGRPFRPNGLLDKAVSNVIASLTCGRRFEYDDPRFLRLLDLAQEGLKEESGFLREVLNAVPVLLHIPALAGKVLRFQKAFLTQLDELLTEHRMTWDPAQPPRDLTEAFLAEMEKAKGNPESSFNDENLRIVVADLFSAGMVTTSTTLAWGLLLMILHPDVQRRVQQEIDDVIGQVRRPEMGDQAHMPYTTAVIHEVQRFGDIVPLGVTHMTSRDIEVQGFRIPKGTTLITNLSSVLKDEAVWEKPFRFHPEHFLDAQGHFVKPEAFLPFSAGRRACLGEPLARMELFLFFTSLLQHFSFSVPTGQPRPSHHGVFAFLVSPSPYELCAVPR
How it was run: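 Cell-free P450-Glo system: CYP2D6 with proluciferin substrate was pre-incubated with compound for 10 min, then reacted with NADPH regeneration for 1 h at room temperature. Luciferin product was detected after 20 min, and data were reported as relative luminescence units.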

Measured: Potency

C1CCC2(CCCCO2)OC1
inactive: all assays above

O=[N+]([O-])c1cncn1CCN1CCOCC1
inactive: all assays above

O=S(=O)(O)c1cccc(S(=O)(=O)O)c1
inactive: all assays above

CC(C)c1ccc2ncccc2c1
inactive: all assays above

C=CCCC(=O)O
inactive: all assays above

CCCCCCCCCCCCCCC(=O)O
inactive: all assays above

CN1C(C)(C)CC(O)CC1(C)C
inactive: all assays above

C=CCOCC(O)CO (stereo unspecified)
inactive: all assays above

CC(COc1ccccc1)NN (stereo unspecified)
inactive: all assays above

CC1(C)OC[C@@H](COC(=O)CCc2ccc(OC[C@@H](O)CNCCNC(=O)N3CCOCC3)cc2)O1
inactive: all assays above

C=CC(C)(CCC=C(C)C)OC(=O)CC (stereo unspecified)
inactive: all assays above

O=C(O)CCSCCC(=O)O
inactive: all assays above

O=C(CO)[C@@H](O)[C@H](O)[C@@H](O)CO
inactive: all assays above
